Assay outcomes deposited in PubChem BioAssay by several laboratories.
ssDAF12 agonist = S. stercoralis DAF-12 nuclear receptor activators, primary screen, cell-based, luminescence, HEK293, GRIP1 co-expression, lit1-tk-luc; Nuclear hormone receptor DAF-12 (Strongyloides stercoralis); HEK293 ssDAF-12/GRIP1 lit1-tk-luc reporter; % of 3 µM dafachronic acid response; activation, % at 6.8 µM; actives 1% (n = 370,000); AID 652126, 2013;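 active = activation above the mean over all tested compounds plus 3 SD, cut at about 0.9% in these data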;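 note: 0% = DMSO-only wells and 100% = 3 µM delta7-dafachronic acid wells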
DAX1 inh-1 = DAX1 (NR0B1) inhibitors, primary screen, cell-based, HEK293, Gal4-DAX1, luciferase luminescence; Nuclear receptor subfamily 0 group B member 1 (Homo sapiens), P51843; actives 0.99% (n = 340,000); HEK293 Gal4-DAX1 luciferase reporter; inhibition, % at 6.75 µM;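 active = inhibition above the mean over all tested compounds plus 3 SD, cut at about 4.2% in these data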;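 note: 0% = DAX1-transfected cells with DMSO and 100% = empty-vector control cells with DMSO; inhibition shows as a rise in luminescence from relieved DAX1 repression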
hgDAF-12 ag = H. glycines DAF-12 receptor agonists, primary screen, cell-based, luminescence, HEK293, GAL4 fusion, UAS-luciferase; activation, % at 6.8 µM; actives 1.8% (n = 370,000); Nuclear hormone receptor DAF-12 (Heterodera glycines), GAL4 fusion; HEK293 GAL4-hgDAF12 UAS-luciferase reporter, agonist luminescence; normalized to butyrate control;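 active = activation above a cutoff set at the mean of all screened compounds plus 3 SD, cut at about 10% in these data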;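 note: 0% = DMSO wells and 100% = sodium butyrate wells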
DAX1 inh-2 = DAX1 (NR0B1) inhibitors on StAR promoter, primary screen, cell-based, luminescence, SF-1 (NR5A1), full-length DAX-1; HEK293T StAR-luciferase reporter, SF-1/DAX-1 repression relief; inhibition, % at 6.8 µM; actives 1.1% (n = 370,000); AID 652010, 2013;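 active = inhibition above the mean over all tested compounds plus 3 SD, cut at about 3.6% in these data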;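 note: 0% = DAX-1 cells with DMSO and 100% = cells lacking DAX-1 with DMSO; higher inhibition means more luminescence from relief of DAX-1 repression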
NR1D1 modulator = modulators of Rev-erb alpha DNA binding, primary screen, biochemical, FITC-DNA, fluorescence polarization, uHTS. Nuclear receptor subfamily 1 group D member 1 (Homo sapiens), P20393. Rev-erbα–FITC-DNA binding, 90 min. activity, % at 10 µM. actives 0.79% (n = 370,000). AID 1259318, 2017;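 active = activity above about 14%, limit read from the data; passing the limit was not always enough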;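 note: 0% = DMSO wells with 35 nM protein and 100% = DMSO wells with 750 nM protein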
Target sequence (P20393 whole entry, looked up): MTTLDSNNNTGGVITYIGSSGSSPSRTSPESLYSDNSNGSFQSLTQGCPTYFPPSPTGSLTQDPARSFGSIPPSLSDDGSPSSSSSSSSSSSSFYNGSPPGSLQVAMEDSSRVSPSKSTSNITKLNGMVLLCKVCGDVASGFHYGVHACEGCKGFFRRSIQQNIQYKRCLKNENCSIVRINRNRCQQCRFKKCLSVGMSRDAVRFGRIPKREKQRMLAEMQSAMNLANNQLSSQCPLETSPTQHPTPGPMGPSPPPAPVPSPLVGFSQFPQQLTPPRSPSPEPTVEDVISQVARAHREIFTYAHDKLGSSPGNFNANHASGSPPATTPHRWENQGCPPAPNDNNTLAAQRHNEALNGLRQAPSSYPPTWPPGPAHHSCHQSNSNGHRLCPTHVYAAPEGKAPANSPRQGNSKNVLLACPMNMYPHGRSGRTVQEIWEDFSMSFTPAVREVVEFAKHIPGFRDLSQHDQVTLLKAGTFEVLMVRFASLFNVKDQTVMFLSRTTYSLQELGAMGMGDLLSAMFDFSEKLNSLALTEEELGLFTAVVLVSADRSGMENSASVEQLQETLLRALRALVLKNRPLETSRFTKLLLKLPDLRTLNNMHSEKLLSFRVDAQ
hcDAF-12 act = H. contortus DAF-12 nuclear receptor activators, primary screen, cell-based, luminescence, HEK293, lit1-tk-luc reporter | HEK293 hcDAF-12 lit1-tk-luc reporter; 0% DMSO, 100% Δ7-dafachronic acid | activation, % at 6.8 µM | actives 1.4% (n = 370,000) | AID 652067, 2013;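 active = activation above the mean of all tested compounds plus 3 SD, cut at about 5.5% in these data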;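 note: 100% = response to 3 µM Δ7-dafachronic acid high control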
LXR ag = LXR agonists, Gal4 luciferase reporter, confirmation, counter-screen for hcDAF-12 agonist project, cell-based, luminescence, HEK293, H. contortus campaign | shares compounds with hcDAF-12 act | HEK293 Gal4-LXR tk-luc reporter, 24 h; normalized: DMSO 0%, positive control 100% | activation, % at 6.8 µM | 3,400 tested, under 10 active;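 active = mean percent activation of the reporter above a cutoff set as the average over tested compounds plus their standard deviation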
hcDAF12 conf = H. contortus DAF-12 receptor agonists, confirmation, cell-based, luminescence, HEK293, lit1-tk-luc, triplicate; HEK293 hcDAF-12 lit1-tk-luc reporter; % of Δ7-dafachronic acid response; shares compounds with hcDAF-12 act; activation, % at 6.8 µM; actives 61% (n = 3,400); AID 743032, 2013;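 active = mean activation across triplicate tests above the threshold derived from the earlier primary screen, cut at about 5.5% in these data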;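 note: 0% = DMSO only wells and 100% = 3 µM Δ7-dafachronic acid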
An asterisk follows results filed as active; x = not tested or not shown. Most compounds without a hit are left out; they make up all but 4.8% or so of the library.

SMILES	ssDAF12 agonist	DAX1 inh-1	hgDAF-12 ag	DAX1 inh-2	NR1D1 modulator	hcDAF-12 act	LXR ag	hcDAF12 conf
COc1ccc2c(c1)CCCN2C(=O)C1CCCN(S(=O)(=O)c2ccc(C(C)(C)C)cc2)C1 (stereo not given)	-1.9	x	-5.6	-2.8	-0.2	-4.7	x	x
COc1cccc(C(=O)N[C@H](C(=O)N2CCC[C@H]2C(=O)NCc2ccccc2)C2CCCCC2)c1	-0.9	x	0.1	-0.5	-3.0	-0.7	x	x
CC(=O)NC(Cc1ccc(O)cc1)C(=O)O (stereo not given)	x	x	x	x	3.8	x	x	x
CCOC(=O)c1[nH]c2ccccc2c1NC(=O)CC(C)(C)C	-0.1	-1.1	4.6	-0.3	1.2	6.8*	0.0	5.1
CCC1(C)N=C(c2ccc3c(c2)OCO3)CC(c2ccccc2O)N1 (stereo not given)	-0.4	0.7	7.9	0.3	3.4	7.9*	0.8	4.7
CC(C)(C)/C=N/NC(=O)C1CC1	-1.3	x	1.9	0.9	-3.5	-0.5	x	x
COc1ccc(C(=O)n2nc(C)cc2Nc2ccccc2)cc1	1.4*	2.8	5.8	0.5	-1.7	8.7*	0.6	9.6*
Cc1cc(NC(=S)NC(=O)C2CC2)ccc1Br	0.4	4.9*	10.4	1.4	5.6	8.8*	0.4	6.3*
CCOC(=O)[C@]12CCCC=C1N(CCC1=CCCCC1)C(=O)[C@H](CC(=O)NCc1ccccc1)C2	-1.4	x	0.3	2.8	2.7	-1.0	x	x
NC(=O)c1ccccc1NC(=O)/C=C/C(=O)O	-0.6	2.4	8.8	0.0	-4.2	0.2	x	x
CNC(=S)N/N=C1\C(=O)c2cccc3cccc1c23	-0.2	-0.3	2.5	0.0	-0.3	10.6*	0.3	9.7*
O=C1C=CC(=O)N1c1ccc2ccccc2c1	-0.4	2.2	8.2	-0.7	3.9	7.4*	-0.3	1.1
Cc1ccc(C(=O)N2CCC[C@@H]2C(=O)N2CCC[C@H]2C(=O)NCc2ccccc2)cc1	-0.6	x	-0.4	-0.3	4.1	-1.4	x	x
Cc1cc2cc(CN(Cc3ccco3)C(=O)NCc3ccccc3)c(=O)[nH]c2cc1C	-1.5	0.1	0.3	0.1	1.1	-1.6	x	x
COc1ccc(/C=N\NC(=O)c2ccc([N+](=O)[O-])cc2)cc1COc1c(F)c(F)cc(F)c1F	-0.8	-0.1	-0.7	-1.2	-9.4	-0.6	x	x
Cc1ccc(C)c(NC(=S)N(C)C)c1	-1.3	2.8	-2.5	-0.5	-3.8	-1.1	x	x
O=c1nc2s/c(=C\c3ccc(-c4ccccc4[N+](=O)[O-])o3)c(=O)n2nc1-c1ccccc1	-0.4	0.1	3.3	0.2	-8.4	6.9*	-0.3	2.7
CC(=O)NCc1ccc(S(=O)(=O)N/N=C/c2ccc(Br)cc2)cc1	0.1	-0.2	-0.7	0.1	1.8	9.0*	-0.2	1.8
C[C@H]1C(=O)N2[C@@H](C[C@]3(c4c[nH]c5ccccc45)c4ccccc4N(S(=O)(=O)c4ccccc4)[C@H]23)C(=O)N1C	-0.9	x	0.7	x	-3.2	6.8*	-0.3	1.8
Cc1nc2c(Cl)cccc2c2c1CC(CBr)O2 (stereo not given)	-1.8	-0.9	-1.2	-0.2	-2.7	-2.1	x	x
CN(C(=O)C1CCN(c2cncnc2)CC1)C1CCCCC1	-1.3	x	0.8	-0.5	-5.8	-0.7	x	x
Cc1ccc(NC(=O)OCCCN2C(=O)CCC23CCC(C)CC3)cc1 (stereo not given)	-1.8	x	-0.6	0.5	1.9	-2.5	x	x
Cc1ccc(S(=O)(=O)N2CCOCC2)cc1C(=O)Nc1nc2ccccc2[nH]1	-0.1	0.3	3.1	2.2	4.5	7.9*	-0.1	5.4
O=C(NCc1ccccc1)[C@@H]1CCCN1C(=O)[C@H]1CCCN1C(=O)N1CCCCC1	-0.7	x	2.1	-1.1	1.9	0.3	x	x
COC(=O)c1cc2c(c3c4cc(F)ccc4n(S(=O)(=O)c4ccccc4)c13)C(=O)N(Cc1ccccc1)C2	-1.0	x	0.3	-1.1	2.5	-0.1	x	x
SMILES	ssDAF12 agonist	DAX1 inh-1	hgDAF-12 ag	DAX1 inh-2	NR1D1 modulator	hcDAF-12 act	LXR ag	hcDAF12 conf
C#CCCC(=O)Nc1sc2c(c1-c1nc3ccccc3s1)CCN(C(C)C)C2	-0.3	x	8.3	x	1.5	9.7*	0.2	2.1
Cn1cc(/C=N\NC(=O)c2cccs2)c2ccccc21	-0.2	6.1*	13.0*	2.7	-4.4	6.8*	0.8	4.3
CN(C)c1ccc(N=Cc2nc(-c3ccccc3)oc2OC(=O)c2ccccc2)cc1	-0.7	1.5	13.1*	1.8	1.8	6.8*	0.1	4.4
CN(C(=O)COc1cc(=O)n(C)c2ccccc12)c1ccc(Br)cc1	0.4	0.6	0.6	-0.3	-0.2	6.8*	-0.1	2.8
CCc1ccc(CCNC(=O)OC2CC3CC2[C@H]2CCCCN2C3)cc1 (stereo not given in full)	-0.3	x	0.2	1.9	-7.3	1.2	x	x
Cc1c(C)c2cc3c(C)coc3cc2oc1=O	-1.3	-0.6	1.7	-0.5	5.4	2.3	x	x
CCn1c(Cc2cccs2)nnc1SCC(=O)Nc1ccc2c(c1)OCCO2	-0.6	x	-3.0	-1.3	-2.0	-1.7	x	x
CCCc1nc2c(C)cc(Br)cn2c1Cc1ccc(C)cc1	-0.2	x	5.1	0.1	0.4	7.4*	0.2	10.4*
COc1ccc(NCc2nc3ccccc3n2C)cc1	2.4*	5.6*	12.0*	2.3	-2.0	10.0*	1.2	11.6*
